Laboratory results reported in the supplement of paper PMC11628255, “Interference of metal ions on the bioluminescent signal of firefly, Renilla, and NanoLuc luciferases in high-throughput screening assays” (Frontiers in Chemistry, 2024).
± gives the standard deviation of the averaged measurements.

Test system: firefly luciferase (FLuc)
Test: residual bioluminescent signal relative to negative (DMSO) control; higher = less interference (more residual luciferase signal)
Method: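 Purified luciferase (FLuc 10 nM + 10 uM D-luciferin; NLuc 10 pM + 10 uM furimazine; RLuc 50 pM + 2 uM coelenterazine) in 384-well plates; metal salt pre-incubated with enzyme 10 min at RT, substrate added and luminescence read after 10 min. Signal normalised to plate DMSO negative control (% N_VALUE = x/mean neg *100); triplicate wells at 0.01, 1 and 5 mM salt.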

[1] = metal salt concentration 0.01 mM, HEPES conditions (100 mM HEPES, 5 mM MgSO4, 10 uM ATP, pH 7.5)
[2] = metal salt concentration 0.01 mM, screening conditions (0.5 mM Tris, 50 mM glycine, 0.5 mM EDTA, 5 mM MgSO4, 10 uM ATP, pH 7.6)
[3] = metal salt concentration 1 mM, HEPES conditions (100 mM HEPES, 5 mM MgSO4, 10 uM ATP, pH 7.5)
[4] = metal salt concentration 1 mM, screening conditions (0.5 mM Tris, 50 mM glycine, 0.5 mM EDTA, 5 mM MgSO4, 10 uM ATP, pH 7.6)
[5] = metal salt concentration 5 mM, HEPES conditions (100 mM HEPES, 5 mM MgSO4, 10 uM ATP, pH 7.5)
[6] = metal salt concentration 5 mM, screening conditions (0.5 mM Tris, 50 mM glycine, 0.5 mM EDTA, 5 mM MgSO4, 10 uM ATP, pH 7.6)

Structure (SMILES)	residual bioluminescent signal [1]	residual bioluminescent signal [2]	residual bioluminescent signal [3]	residual bioluminescent signal [4]	residual bioluminescent signal [5]	residual bioluminescent signal [6]
[Cl][Fe][Cl] [iron(II) chloride]	28.9 ± 6.8%	108 ± 1.6%	1.76 ± 0.23%	0.343 ± 0.046%	0.814 ± 0.7%	0.369 ± 0.091%
CC#N.CC#N.CC#N.CC#N.F[B-](F)(F)F.[Cu+] [tetrakis(acetonitrile)copper(I) tetrafluoroborate]	0.543 ± 0.23%	115 ± 2.9%	0.407%	0.474 ± 0.16%	0.679 ± 0.47%	0.422 ± 0.36%
[Cl-].[Na+] [sodium chloride]	102 ± 17%	104.5 ± 0.25%	103 ± 19%	101 ± 5.4%	92.4 ± 2%	79.7 ± 3.2%
O=S(=O)([O-])[O-].[Fe+2] [iron(II) sulfate]	10.5 ± 3.6%	109 ± 9.9%	1.09 ± 0.23%	0.237 ± 0.14%	1.22%	0.237 ± 0.21%
